# From ChEMBL document CHEMBL1201862, “PubChem BioAssay data set” (2004)
# About 2,100 (0.53%) of roughly 400,000 compounds were called active. Not shown: some 14% with an inconclusive outcome. The sample holds actives, similar compounds and a random draw of the others, so the mix is not that of the screen. No rule for the calls is given here.
# Target: Ataxin-2 (Homo sapiens) (UniProt Q99700)
# Experiment: qHTS for Inhibitors of ATXN expression.
# Format: functional
# Ataxin-2 (Homo sapiens), sequence (Q99700 whole entry): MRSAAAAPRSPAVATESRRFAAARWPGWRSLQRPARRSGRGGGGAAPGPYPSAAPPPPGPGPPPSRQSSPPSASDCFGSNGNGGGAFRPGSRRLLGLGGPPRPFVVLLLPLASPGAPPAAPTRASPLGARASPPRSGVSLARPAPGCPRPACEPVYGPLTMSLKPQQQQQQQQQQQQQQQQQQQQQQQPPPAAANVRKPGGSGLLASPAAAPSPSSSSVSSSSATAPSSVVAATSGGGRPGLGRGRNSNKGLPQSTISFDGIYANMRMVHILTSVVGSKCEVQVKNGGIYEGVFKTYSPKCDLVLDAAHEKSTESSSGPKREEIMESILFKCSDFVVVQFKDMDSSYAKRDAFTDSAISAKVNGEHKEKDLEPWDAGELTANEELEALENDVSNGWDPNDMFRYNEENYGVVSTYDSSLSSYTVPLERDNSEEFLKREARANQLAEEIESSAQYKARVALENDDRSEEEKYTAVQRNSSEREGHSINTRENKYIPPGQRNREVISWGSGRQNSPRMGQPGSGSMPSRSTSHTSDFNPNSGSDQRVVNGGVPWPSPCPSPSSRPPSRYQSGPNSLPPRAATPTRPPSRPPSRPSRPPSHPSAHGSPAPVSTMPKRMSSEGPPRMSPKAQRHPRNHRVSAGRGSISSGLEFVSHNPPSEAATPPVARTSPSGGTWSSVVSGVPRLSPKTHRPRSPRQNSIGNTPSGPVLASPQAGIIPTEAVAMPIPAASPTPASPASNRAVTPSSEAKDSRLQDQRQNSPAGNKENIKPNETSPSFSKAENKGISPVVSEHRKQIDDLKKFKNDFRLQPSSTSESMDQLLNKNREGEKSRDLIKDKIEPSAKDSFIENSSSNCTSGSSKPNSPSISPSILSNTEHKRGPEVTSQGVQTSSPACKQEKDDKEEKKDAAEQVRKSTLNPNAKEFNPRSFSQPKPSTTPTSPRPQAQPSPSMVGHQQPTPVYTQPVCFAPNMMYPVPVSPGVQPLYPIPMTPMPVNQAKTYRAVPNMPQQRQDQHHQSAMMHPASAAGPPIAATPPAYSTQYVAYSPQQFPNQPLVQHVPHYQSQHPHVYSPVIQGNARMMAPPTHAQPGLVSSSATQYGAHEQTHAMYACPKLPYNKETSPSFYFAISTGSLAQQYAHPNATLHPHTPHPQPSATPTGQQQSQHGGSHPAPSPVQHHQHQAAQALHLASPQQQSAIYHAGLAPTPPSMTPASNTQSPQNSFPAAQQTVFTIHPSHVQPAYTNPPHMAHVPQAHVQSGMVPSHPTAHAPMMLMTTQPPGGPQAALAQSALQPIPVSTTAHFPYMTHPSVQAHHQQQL
row,SMILES,Potency
1,O=[N+]([O-])c1cccc(S(=O)(=O)NC2CC3CCC2C3)c1 (stereo unspecified),inactive
2,CCOC(=O)/C(C#N)=C1\CC2CCC1(C)C2(C)C (stereo unspecified),inactive
3,CC(C)c1ccc(NC(=O)Nc2nc(C(N)c3ccccc3Cl)cs2)cc1 (stereo unspecified),35.5 µM (active)
4,Cc1c(NS(=O)(=O)c2ccc(NCCN3CCOCC3)c([N+](=O)[O-])c2)c(=O)n(-c2ccccc2)n1C,inactive
5,CCN(c1ccccc1)S(=O)(=O)c1ccc(NC(=O)c2nc(S(C)(=O)=O)ncc2Cl)cc1,17.8 µM (active)
6,O=S(=O)(c1ccc2nc(N3CCN(c4ccccc4)CC3)ccc2c1)N1CCCCC1,inactive
7,N=c1c(C(=O)NCc2ccc(F)cc2)cc2c(=O)n3ccccc3nc2n1Cc1cccnc1,inactive
8,COc1cc2c(cc1NC(=O)COC(=O)/C=C/c1ccccc1)oc1ccccc12,17.8 µM (active)
9,COc1ccc2c(-c3ccc(OCCN4CCCCC4)cc3)c(-c3ccccc3OC)sc2c1,39.8 µM (active)
10,O=C(C1=C[C@@H](C2CCCCC2)C[C@@H](OCc2ccc(CO)cc2)O1)N1CCN(Cc2ccccc2)CC1,39.8 µM (active)
11,COC(=O)c1cc2nc(-c3ccc(C)cc3)cc(C(F)(F)F)n2n1,inactive
12,Cn1c2ccccc2c2nnc(NN)nc21,inactive
13,COc1ccc(CC2(CO)CCN(Cc3ccc4c(c3)CCO4)CC2)cc1,inactive
14,O=C(COC(=O)c1cccnc1)NC1CCCc2ccccc21 (stereo unspecified),inactive
15,COc1ccc(NC(=O)CSc2ccc3c4c(cccc24)C(=O)c2ccccc2-3)cc1,22.4 µM (active)
16,O=C(COC(=O)c1ccc(Cl)nc1)Nc1ccc2c(c1)CCC2,inactive
17,O=c1oc2ccccc2cc1-c1nc2c(s1)CCc1ccccc1-2,inactive
18,CCOc1ccccc1C(=O)N(Cc1ccccc1)Cc1cc2cc3c(cc2nc1O)OCCO3,35.5 µM (active)
19,CCc1ccc(NC(=O)COc2ccc(/C=C(/C#N)c3nc4ccccc4[nH]3)cc2OC)cc1,inactive
20,COc1cc(/C=C2\C(=N)N3N=C(CC(=O)N4CCCCC4)SC3=NC2=O)cc(OC)c1O,inactive
21,O=C1CCC[C@@H]2C[C@@]3(C[C@@H]4CCN1[C@H]24)Nc1cc(Cl)c(Cl)cc1N=C3NCc1ccccc1,35.5 µM (active)
22,N#C/C(=C/c1ccc(-c2ccc(Br)cc2)o1)C(=O)NC1CCCCC1,inactive
23,CC(C)OC(=O)c1cc(NC(=S)Nc2ccc([N+](=O)[O-])cc2)cc(C(=O)OC(C)C)c1,44.7 µM (active)

row,SMILES,Potency
1,O=C(NCc1ccc2c(c1)OCO2)c1nc(S(=O)(=O)Cc2ccccc2F)ncc1Cl,20 µM (active)
2,CCOC(=O)c1c(C)oc2c1c(C(c1ccccc1)N1CCOCC1)c(O)c1ccccc12 (stereo unspecified),39.8 µM (active)
3,C=CC[C@@H](CC(=O)N(CCO)Cc1ccccc1)C(=O)N[C@H](COC(=O)[C@@H](CC=C)CC(=O)OC(C)(C)C)Cc1c[nH]c2ccccc12,35.5 µM (active)
4,Cc1cccc(NC(=O)CSc2nc3ccc(NC(=O)c4ccccc4)cc3s2)c1,39.8 µM (active)
5,O=c1cc(-c2ccccc2)oc2ccc(O)cc12,inactive
6,Clc1ccc(N2N=C(c3cccs3)CC2c2ccco2)cc1 (stereo unspecified),inactive
7,Cc1cccc(-n2cnc(C(=O)N3CCN(C)CC3)c2)n1,inactive
8,C=CCn1nc([N+](=O)[O-])nc1Sc1cccc2cccnc12,39.8 µM (active)
9,COC(=O)C1=CN(C(C)C)C=C(C(=O)OC)C1c1cccc(OC)c1,inactive
10,Cc1cc2c(C)cc(=O)oc2c2c1NCCC2,inactive
11,Cc1cccc(C)c1Nc1sc(C(=O)c2ccccc2)c(N)c1C(=O)Nc1ccc(F)cc1,28.2 µM (active)
12,O=C1OCCN1C(=O)[C@H]1[C@H](c2ccccc2)C(c2ccccc2)=NN1c1ccccc1,inactive
13,CCCCCCCCOC(=O)c1cc([N+](=O)[O-])c(Sc2[nH]cnc3ncnc2-3)c([N+](=O)[O-])c1,22.4 µM (active)
14,Cc1ccc(Nc2ncc(C(=O)N3CCN(c4ccc(F)cc4)CC3)c3ccccc23)cc1Cl,inactive
15,CC1=CC(c2ccccc2)n2nc(NC(=O)CCCC(=O)O)nc2N1 (stereo unspecified),inactive
16,COc1ccc(C2C3=C(O)CC(C)(C)CC3=Nc3c2c(=O)[nH]c(=O)n3Cc2ccccc2)cc1OC (stereo unspecified),inactive
17,CCCCN1CCc2c(c3ccccc3n2Cc2ccccc2)C1,28.2 µM (active)
18,NC(=O)c1nc(-c2ccccc2)c(-c2ccccc2)nc1O,inactive
19,Oc1ccc(NCc2ccccc2OCc2ccccc2)cc1,39.8 µM (active)
20,CCn1nc(NC(=O)Cc2ccc(OC)cc2)c2cc3cccc(C)c3nc21,inactive
21,COC(=O)[C@]12CCCCC=C1N(CCC1=CCCCC1)C(=O)[C@H](CC(=O)NCCc1ccccc1OC)C2,39.8 µM (active)
22,COc1ccccc1C1CN(c2ccccc2)N=C1c1cccs1 (stereo unspecified),inactive
23,CCOC(=O)CC(NC(=O)CCc1c(C)nc2c(-c3ccccc3)c(C)nn2c1C)c1ccc(OC(C)C)cc1 (stereo unspecified),39.8 µM (active)
